Experimental data from PubChem BioAssay (Tox21).
Inconclusive results are not listed. The source made the active and inactive calls. Calls follow the shape of the dose curve; as a rule, active = well fitted curve in the direction sought with a large enough effect in the repeat runs; inconclusive = weak or mixed curves; inactive = no such curve, though single readings can be large; an effect the other way counts as inactive or inconclusive. Where a SMILES comes first, the peptide text is derived from it.

Columns and labels:
[1] = qHTS RealTime-Glo MT Cell Viability Assay in HepG2 cells - 24 hour (AID 1224867); also: nearly all actives have a fitted effect of over 50% in size
Procedure, shortened: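 Compound treatment began 5 h after plating HepG2 cells (600/well) with NanoLuc luciferase and prosubstrate. Plates stayed at 37 C for 40 h; luminescence was captured at six time points, 0 h through 40 h.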

[2] = qHTS RealTime-Glo MT Cell Viability Assay in HEK293 cells - 32 hour (AID 1224868); also: top concentration of the series differs between compounds; nearly all actives have a fitted effect of over 50% in size
Procedure, shortened: (§1)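 Quantitative high-throughput screen of the Tox21 10K library in HEK293: cells and RealTime-Glo reagents plated together, compound added at 5 h, luminescence monitored through 40 h at 37 C.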

[3] = A CellTox Green Cytotoxicity Assay to monitor cytotoxicity in HEK293 cells - 0 hour (AID 1224869); also: nearly all actives have a fitted effect of over 50% in size
Procedure, shortened: (§2)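 Nonlytic real-time cytotoxicity: HEK293 + CellTox Green reagent plated, 5 h preincubation, pintool compound addition (23 nL in DMSO), 37 C for 40 h, fluorescence measured at successive time points.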

[4] = qHTS RealTime-Glo MT Cell Viability Assay in HepG2 cells - 40 hour (AID 1224870); also: nearly all actives have a fitted effect of over 50% in size
Procedure, shortened: (§3)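 HepG2 cells mixed with RealTime-Glo MT reagents (NanoLuc plus cell-permeant prosubstrate) were seeded at 600 cells/well, incubated 5 h at 37 C/5% CO2, then pinned with compounds in DMSO; nonlytic luminescence tracked viability during 40 h treatment.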

[5] = A CellTox Green Cytotoxicity Assay to monitor cytotoxicity in HEK293 cells - 40 hour (AID 1224871); also: nearly all actives have a fitted effect of over 45% in size
Procedure, shortened: as §2

[6] = qHTS RealTime-Glo MT Cell Viability Assay in HepG2 cells - 8 hour (AID 1224873); also: nearly all actives have a fitted effect of over 55% in size
Procedure, shortened: as §3

[7] = qHTS RealTime-Glo MT Cell Viability Assay in HEK293 cells - 40 hour (AID 1224874); conditions: RealTime-Glo luminescence; max response: hits give low values; also: nearly all actives have a fitted effect of over 50% in size
Procedure, shortened: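 Cells were seeded together with NanoLuc luciferase and a prosubstrate that viable cells reduce to a luciferase substrate. After a 5 h incubation at 37 C/5% CO2, compounds were added and luminescence was measured repeatedly during 40 h of treatment.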

[8] = A CellTox Green Cytotoxicity Assay to monitor cytotoxicity in HEK293 cells - 24 hour (AID 1224875); also: series mostly up to about 77 µM; nearly all actives have a fitted effect of over 45% in size
Procedure, shortened: as §2

[9] = A CellTox Green Cytotoxicity Assay to monitor cytotoxicity in HepG2 cells - 16 hour (AID 1224876); also: nearly all actives have a fitted effect of over 45% in size
Procedure, shortened: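 Read-out is fluorescence of a cyanine dye excluded from live cells that stains DNA of dead HepG2 cells, with signal proportional to cytotoxicity. Plates were read at 0, 8, 16, 24, 32 and 40 h after compound addition.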

[10] = qHTS RealTime-Glo MT Cell Viability Assay in HEK293 cells - 16 hour (AID 1224872)
Procedure, shortened: as §1
% is scaled to controls: 0 for no effect and ±100 for the full control effect.

Nc1nnnn1-c1ccccc1
inactive: outcome [1] | Potency [2] | Potency [3] | outcome [4] | Potency [5] | outcome [6] | max response [7] 0.0553% | Potency [8]

CO[Si](CCCn1c(=O)n(CCC[Si](OC)(OC)OC)c(=O)n(CCC[Si](OC)(OC)OC)c1=O)(OC)OC
inactive: outcome [1] | Potency [2] | Potency [3] | outcome [4] | Potency [5] | outcome [6] | max response [7] 1.02% | Potency [8] | Potency [9]

COC(=O)CCCCC(=O)O
inactive: outcome [1] | Potency [2] | Potency [3] | outcome [4] | Potency [5] | Potency [10] | outcome [6] | max response [7] 8.26% | Potency [9]

CC1=C(O)C(=O)C(C)O1 (centres undefined)
inactive: outcome [1] | Potency [2] | Potency [3] | outcome [4] | Potency [5] | outcome [6] | max response [7] 2.72% | Potency [8] | Potency [9]

O=S(=O)(O)c1ccc2c(N=Nc3ccc(S(=O)(=O)O)c4ccccc34)c(O)c(S(=O)(=O)O)cc2c1
inactive: activity change, negative = cytotoxicity [1] -1.89% [at 6.97 µM] | activity change, negative = cytotoxic [2] 7.73% [at 6.97 µM] | cytotoxicity [3] 3.08% [at 6.97 µM] | activity change, negative = cytotoxic [4] -7.38% [at 6.97 µM] | cytotoxicity increase [5] 7.83% [at 6.97 µM] | viability change, negative = cytotoxic [6] 0.329% [at 6.97 µM] | max response [7] 4.14% | activity change [8] 9.08% [at 6.97 µM, hits give high values] | cytotoxicity increase [9] -11.6% [at 6.97 µM]

CCC/C=C(\C=O)CC
inactive: outcome [1] | Potency [2] | Potency [3] | outcome [4] | Potency [10] | outcome [6] | max response [7] -24.3% | Potency [8] | Potency [9]

OCCN1CCOCC1
inactive: outcome [1] | Potency [2] | Potency [3] | outcome [4] | Potency [5] | outcome [6] | max response [7] 2.9% | Potency [8] | Potency [9]

O=C1c2ccccc2C(=O)c2cc(Cl)ccc21
inactive: activity change, negative = cytotoxicity [1] -1.65% [at 6.97 µM] | activity change, negative = cytotoxic [2] -1.41% [at 6.97 µM] | cytotoxicity [3] -6.57% [at 6.97 µM] | activity change, negative = cytotoxic [4] -4.67% [at 6.97 µM] | activity change, negative = cytotoxicity [10] 4.83% [at 6.97 µM] | viability change, negative = cytotoxic [6] 0.0863% [at 6.97 µM] | max response [7] 3.12% | activity change [8] -1.14% [at 6.97 µM, hits give high values] | cytotoxicity increase [9] -1.12% [at 6.97 µM]

O=C(NCN1CCOCC1)c1cnccn1
inactive: outcome [1] | Potency [2] | Potency [3] | outcome [4] | Potency [5] | outcome [6] | max response [7] 2.14% | Potency [8] | Potency [9]

CCn1cc(C(=O)O)c(=O)c2cnc(N3CCCC3)nc21
inactive: activity change, negative = cytotoxicity [1] 0.974% [at 6.97 µM] | activity change, negative = cytotoxic [2] 10% [at 6.97 µM] | cytotoxicity [3] 1.5% [at 6.97 µM] | activity change, negative = cytotoxic [4] 1.51% [at 6.97 µM] | cytotoxicity increase [5] 3.57% [at 6.97 µM] | activity change, negative = cytotoxicity [10] 1.68% [at 6.97 µM] | viability change, negative = cytotoxic [6] 5.81% [at 6.97 µM] | max response [7] 10.4% | cytotoxicity increase [9] 3.06% [at 6.97 µM]

CC(C)CCOC(=O)c1ccccc1
inactive: outcome [1] | Potency [2] | Potency [3] | outcome [4] | Potency [5] | Potency [10] | outcome [6] | max response [7] -0.72% | Potency [9]

Cc1c(C(=O)c2c[nH]n(C)c2=O)ccc(S(C)(=O)=O)c1C1=NOCC1
inactive: outcome [1] | Potency [2] | Potency [3] | outcome [4] | Potency [5] | outcome [6] | max response [7] 2.86% | Potency [9]

CN(C)CCN(C)CCO
inactive: outcome [1] | Potency [2] | Potency [3] | outcome [4] | Potency [10] | outcome [6] | max response [7] 5.64% | Potency [8] | Potency [9]

Cc1c(N)cccc1Cl
inactive: outcome [1] | Potency [2] | Potency [3] | outcome [4] | Potency [5] | Potency [10] | outcome [6] | max response [7] 5.05% | Potency [9]

C[Si]1(C)O[Si](C)(C)O[Si](C)(C)O[Si](C)(C)O[Si](C)(C)O1
inactive: outcome [1] | Potency [2] | Potency [3] | outcome [4] | Potency [5] | Potency [10] | outcome [6] | max response [7] 5.69% | Potency [9]

CCCCSCCCC
inactive: outcome [1] | Potency [2] | Potency [3] | outcome [4] | Potency [5] | outcome [6] | max response [7] 1.22% | Potency [8] | Potency [9]

C=CCCCCCCCC
inactive: outcome [1] | Potency [2] | Potency [3] | outcome [4] | Potency [5] | outcome [6] | max response [7] 1.11% | Potency [8] | Potency [9]

CC(=O)OC1CCCCC1C(C)(C)C (centres undefined)
inactive: outcome [1] | Potency [2] | Potency [3] | outcome [4] | Potency [5] | Potency [10] | outcome [6] | max response [7] 3.56% | Potency [9]

COCCc1ccccn1
inactive: outcome [1] | Potency [2] | Potency [3] | outcome [4] | Potency [5] | Potency [10] | outcome [6] | max response [7] -3.81% | Potency [9]

CC(=O)N[C@@H](CO)C(=O)N[C@@H](CC(=O)O)C(=O)N[C@@H](CCCCN)C(=O)N1CCC[C@H]1C(=O)O (Ac-SDKP-OH)
inactive: outcome [1] | Potency [2] | Potency [3] | outcome [4] | Potency [5] | Potency [10] | outcome [6] | max response [7] 3.58% | Potency [9]

N#Cc1cscn1
inactive: outcome [1] | Potency [2] | Potency [3] | outcome [4] | Potency [10] | outcome [6] | max response [7] 9.48% | Potency [8] | Potency [9]

CCCc1ccc(O)cc1
inactive: outcome [1] | Potency [2] | Potency [3] | outcome [4] | Potency [5] | outcome [6] | max response [7] 6.55% | Potency [8] | Potency [9]

CCCCOCC(C)O (centres undefined)
inactive: outcome [1] | Potency [2] | Potency [3] | outcome [4] | Potency [5] | outcome [6] | max response [7] 10.5% | Potency [8] | Potency [9]

COc1nc(N)nc2nc[nH]c12
inactive: outcome [1] | Potency [2] | Potency [3] | outcome [4] | Potency [5] | outcome [6] | max response [7] -26% | Potency [8] | Potency [9]

CCCCCc1cccc(=O)o1
inactive: outcome [1] | Potency [2] | Potency [3] | outcome [4] | Potency [5] | Potency [10] | outcome [6] | max response [7] -0.0336% | Potency [9]

ONc1ccccc1
inactive: outcome [1] | Potency [2] | Potency [3] | outcome [6] | max response [7] -13.8% | Potency [8] | Potency [9]

CC(=O)O[C@@H]1CC2CCC1(C)C2(C)C (some centres undefined)
inactive: outcome [1] | Potency [2] | outcome [4] | Potency [5] | Potency [10] | outcome [6] | max response [7] 5.83% | Potency [8] | Potency [9]

Cc1cc(C)c(C(=O)O)c(C)c1
inactive: outcome [1] | Potency [2] | Potency [3] | Potency [5] | Potency [10] | outcome [6] | max response [7] 1.4% | Potency [8] | Potency [9]

CC(N)CCCC(C)(C)O (centres undefined)
inactive: outcome [1] | Potency [2] | Potency [3] | outcome [6] | max response [7] 10% | Potency [8] | Potency [9]

CCOCCOCC
inactive: outcome [1] | Potency [2] | Potency [3] | outcome [4] | outcome [6] | max response [7] 2.51% | Potency [9]

C/C=C(\C)C(=O)OCCc1ccccc1
inactive: outcome [1] | Potency [2] | Potency [3] | outcome [4] | outcome [6] | max response [7] -3.34% | Potency [9]

C=C(C)[C@@H]1CC=C(C)CC1
inactive: outcome [1] | Potency [2] | Potency [3] | Potency [5] | outcome [6] | max response [7] 1.3% | Potency [8] | Potency [9]

O=C1OCCO1
inactive: outcome [1] | Potency [2] | Potency [3] | outcome [4] | Potency [10] | outcome [6] | max response [7] 1.36% | Potency [8] | Potency [9]

CCCCCCCCCOC(=O)c1ccccc1C(=O)OCCCCCCCCC
inactive: outcome [1] | Potency [2] | Potency [3] | outcome [4] | Potency [10] | outcome [6] | max response [7] 2.9% | Potency [9]
